Calls of active or inactive are those of the source.
Assays:
[1] = compound effects on lung adenocarcinoma cell viability – A549, calcein-AM fluorescence, 48 h, basal, profiling panel (AID 1162); settings: higher = more signal
[2] = compound effects on differentiated 3T3-L1 adipocyte viability – cell-based, 3T3-L1 adipocytes, calcein-AM fluorescence, 48 h, basal, profiling panel (AID 1163); settings: 3T3-L1 adipocytes viability, higher = more signal
[3] = compound effects on hepatocellular carcinoma cell viability – HepG2, calcein-AM fluorescence, 48 h, basal, profiling panel (AID 1164); settings: higher = more signal
[4] = compound effects on multiple myeloma cell viability – MM1S, calcein-AM fluorescence, 48 h, basal, profiling panel (AID 1165); settings: higher = more signal;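 note: viability of MM1S multiple myeloma cells under basal unstimulated conditions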
[5] = calcein-AM signal in unstimulated myeloma cells – cell-based, calcein-AM fluorescence, 48 h, PK04 Diversity Set, profiling panel (AID 1166); settings: RPMI8226 myeloma viability, higher = more signal;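 note: cells grown under basal conditions without added stimulus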
[6] = JC-1 mitochondrial signal, unstimulated HepG2 cells – cell-based, JC-1 fluorescence, 24 h, 100 nL compound, profiling panel (AID 1167); settings: HepG2 mitochondrial potential, higher = more signal
[7] = JC-1 mitochondrial signal, unstimulated adipocytes – cell-based, JC-1 fluorescence, 3T3-L1 adipocytes, 24 h, 100 nL compound, profiling panel (AID 1168); settings: JC-1 mitochondrial fluorescence, higher = more signal, called active from +8 up or from −8 down
[8] = JC-1 mitochondrial signal, unstimulated myeloma cells – cell-based, JC-1 fluorescence, RPMI8226, 24 h, 100 nL compound, profiling panel (AID 1169); settings: JC-1 mitochondrial potential fluorescence, higher = more signal
[9] = JC-1 mitochondrial signal, unstimulated MM1S myeloma – cell-based, JC-1 fluorescence, 24 h, 100 nL compound, profiling panel (AID 1170); settings: MM1S mitochondrial potential, higher = more signal
[10] = resazurin metabolic signal in A549 cells – cell-based, resazurin fluorescence, 24 h, PK04 Diversity Set, profiling panel (AID 1171); settings: A549 viability, higher = more signal, called active from +8 up or from −8 down
Note: test concentration not given here.

| Structure (SMILES) | z-score [1] | z-score [2] | z-score [3] | z-score [4] | z-score [5] | z-score [6] | z-score [7] | z-score [8] | z-score [9] | z-score [10] |
| --- | --- | --- | --- | --- | --- | --- | --- | --- | --- | --- |
| COC(=O)[C@@]1(Cc2ccccc2)[C@H]2c3cc(C(=O)N4CCCC4)n(Cc4nc5ccccc5[nH]4)c3C[C@H]2CN1C(=O)c1ccccc1 | -0.579 | 0.887 | -0.537 | -2.39 | -2.19 | 1.73 | -0.807 (inactive) | -0.863 | -0.81 | -0.178 (inactive) |
| COCCOC(=O)N1C(=O)[C@@]2(c3ccccc31)[C@H](c1ccccc1OCCO)N1[C@H](c3ccccc3)[C@H](c3ccccc3)OC(=O)[C@H]1[C@@H]2C(=O)Nc1nc2ccccc2s1 | -0.331 | 0.0264 | -0.271 | -1.39 | -1.54 | -1.51 | 1.79 (inactive) | -1.01 | -1.33 | -1.02 (inactive) |
| O=C1O[C@H](c2ccccc2)[C@H](c2ccccc2)N2[C@H]1[C@@H](C(=O)O)[C@]1(C(=O)Nc3ccc(C#CC4=CCCCC4)cc31)[C@H]2c1ccccc1OCCO | -0.986 | -1.21 | -4.28 | -3.3 | -4.21 | -3.56 | 1.39 (inactive) | -0.935 | -1.68 | -1.84 (inactive) |
| CCCCN1CC=CC23O[C@@H]4/C=C\CCC(C)OC(=O)C4[C@H]2C(=O)N(CCCCCO)[C@@H]3C1=O (stereo not given in full) | -0.143 | 0.0763 | 0.478 | 1.52 | 0.096 | 0.241 | 0.9 (inactive) | 0.32 | -0.133 | 0.455 (inactive) |
| COc1ccc([Si](C)(C)[C@H]2[C@H](CC(=O)N3Cc4ccccc4C[C@H]3CO)O[C@@]3(C(=O)N(Cc4ccc(N5CCC5=O)cc4)c4ccccc43)[C@@H]2C)cc1 | -0.279 | 0.656 | -0.727 | -2.32 | -3.26 | 1.67 | 0.657 (inactive) | -1.04 | -0.928 | -0.0964 (inactive) |
| OC([C@@H]1CC(c2ccccc2)=NO1)[C@H]1CC(c2ccccc2)=NO1 (stereo not given in full) | 1.51 | 0.222 | 1.59 | 0.703 | -0.132 | 1.05 | 0.635 (inactive) | -0.847 | 0.439 | 1.04 (inactive) |
| CN1C(=O)C2C=CC(C(O)C3CC=CCC3)N(NC(=O)OC(C)(C)C)C2C1=O (stereo not given) | 0.414 | -0.61 | -0.622 | -0.0764 | -0.291 | -1.58 | -0.493 (inactive) | 0.295 | -0.121 | -0.111 (inactive) |
| COCCOC(=O)N1C(=O)[C@@]2(c3cc(C#CCNC(N)=O)ccc31)[C@H](C(=O)NC[C@H](O)c1ccccc1)[C@H]1C(=O)O[C@H](c3ccccc3)[C@H](c3ccccc3)N1[C@@H]2c1ccccc1OCCO | 1.22 | 0.504 | 0.829 | 0.837 | 0.676 | -0.523 | 0.749 (inactive) | -0.548 | -1.04 | -0.0062 (inactive) |
| O=C(C1N=C(c2ccc(OCCCO)cc2)N(c2ccccc2)O1)N1CCOCC1 (stereo not given) | 0.895 | 0.349 | 0.0818 | 0.932 | 1.22 | 0.0222 | 0.645 (inactive) | -1.06 | -1.05 | 0.298 (inactive) |
| O=C1OCCC/C=C\[C@H]2OC34C=CCN(c5ccc6ccccc6c5)C(=O)[C@H]3N(CCCCCCO)C(=O)[C@@H]4C12 (stereo not given in full) | 1.21 | 0.817 | 2 | 1.92 | 0.254 | 1.02 | 0.4 (inactive) | -0.967 | -0.257 | -0.0595 (inactive) |
| C=CCOC(=O)[C@H]1[C@@H]2C(=O)O[C@@H](c3ccccc3)[C@@H](c3ccccc3)N2[C@@H](c2ccc(OCCOC(=O)[C@@H]3C[C@@H]4C(=O)N[C@@H](CCCCN(C)C)C(=O)N4[C@@H]3c3ccc(O)cc3)cc2)[C@]12C(=O)Nc1ccc(I)cc12 | -0.508 | -0.523 | -0.222 | -0.397 | -0.449 | -1.65 | 0.832 (inactive) | -0.7 | -1.6 | 0.183 (inactive) |
| CN(C)CCCNC(=O)[C@@]1(c2ccc([N+](=O)[O-])cc2)CC(=O)N(C2CCCCC2)[C@@H]1c1ccc(CO)cc1 | 0.259 | -0.272 | 0.23 | -0.432 | -1.43 | 0.259 | 0.255 (inactive) | 0.956 | -0.435 | 0.497 (inactive) |
| COc1ccc([Si](C)(C)[C@@H]2[C@@H](CCO)O[C@]3(C(=O)N(Cc4ccc(N5C(=O)COc6ccccc65)cc4)c4ccccc43)[C@H]2C)cc1 | -1.54 | -0.0973 | -3.87 | -2.41 | -3.72 | -0.917 | -0.189 (inactive) | -0.923 | -1.53 | -2.38 (inactive) |
| CCOC(=O)C[C@H]1[C@H](OC(=O)Cc2ccc3c(c2)OCO3)[C@@H](NC(=O)c2ccc(-c3ccccc3)cc2)c2cc(OCCCO)ccc2N1C(=O)c1ccc2ccccc2n1 | 1.8 | 2.75 | 1.65 | 0.218 | -0.472 | 2.72 | 0.61 (inactive) | -0.233 | -0.903 | 0.562 (inactive) |

Reference: PubChem BioAssay
